Laboratory results: PubChem BioAssay AID1159580 (chemical genetic matrix, 2015)
In all, about 5,500 compounds went through this assay and about 2,000 (36%) were called active. Inconclusive results (about 18%) are left out. Cut-off read from the data, not from the text of the source: active = normalized growth mostly below about 0.91 (no sharp cut-off); inconclusive = no clear call, values can overlap the other calls; inactive = mostly above about 0.92. The list shows a part of the results.

Experiment: chemical genetic growth profiling, strain panel (AID 1159580);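 note: tested at 20 µM; growth read once vehicle control cultures reached saturation at 30 °C; 1 = growth at the plate median or of vehicle wells; lower values mean less growth of the strain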
Settings: growth OD

Measured: normalized growth

C[N+]1(C)C[C@H](O)[C@H](C(=O)[O-])C1
inactive: S. cerevisiae deletion strains, locus YJR043C, strain POL32, stronger effect = lower value 0.995 | S. cerevisiae deletion strains, locus YJR075W, strain HOC1, stronger effect = lower value 0.994 | S. cerevisiae deletion strains, locus YKL009W, strain mrt4, stronger effect = lower value 0.991 | S. cerevisiae deletion strains, locus YKL068W, stronger effect = lower value 0.996 | S. cerevisiae deletion strains, locus YKL085W, strain MDH1 (second series), stronger effect = lower value 0.988 | S. cerevisiae deletion strains, locus YKL085W, strain MDH1, stronger effect = lower value 0.988 | S. cerevisiae deletion strains, locus YKL160W, strain elf1, stronger effect = lower value 0.993 | S. cerevisiae deletion strains, locus YKL190W, strain CNB1, stronger effect = lower value 1.01 | S. cerevisiae deletion strains, locus YKR001C, strain vps1, stronger effect = lower value 0.995 | S. cerevisiae deletion strains, locus YKR026C, strain gcn3, stronger effect = lower value 1.01 | S. cerevisiae deletion strains, locus YKR091W, strain srl3, stronger effect = lower value 1.01 | S. cerevisiae deletion strains, locus YLL001W, strain dnm1, stronger effect = lower value 1 | S. cerevisiae deletion strains, locus YLL026W, stronger effect = lower value 1.02 | S. cerevisiae deletion strains, locus YLL041C, strain sdh2, stronger effect = lower value 1.01 | S. cerevisiae deletion strains, locus YLR027C, strain aat2, stronger effect = lower value 1.01 | S. cerevisiae deletion strains, locus YLR039C, strain RIC1, stronger effect = lower value 1.02 | S. cerevisiae deletion strains, locus YLR058C, strain SHM2, stronger effect = lower value 1.01 | S. cerevisiae deletion strains, locus YLR102C, strain apc9, stronger effect = lower value 0.995 | S. cerevisiae deletion strains, locus YLR221C, strain rsa3, stronger effect = lower value 0.997 | S. cerevisiae deletion strains, locus YLR258W, strain gsy2, stronger effect = lower value 1.03 | S. cerevisiae deletion strains, locus YLR262C, strain YPT6 (second series), stronger effect = lower value 1.02 | S. cerevisiae deletion strains, locus YLR262C, strain YPT6, stronger effect = lower value 1.01 | S. cerevisiae deletion strains, locus YLR268W, strain sec22, stronger effect = lower value 0.991 | S. cerevisiae deletion strains, locus YLR320W, strain mms22, stronger effect = lower value 1.03 | S. cerevisiae deletion strains, locus YLR330W, strain CHS5, stronger effect = lower value 1 | S. cerevisiae deletion strains, locus YLR342W, strain FKS1 (second series), stronger effect = lower value 1.02 | S. cerevisiae deletion strains, locus YLR342W, strain FKS1, stronger effect = lower value 1.01 | S. cerevisiae deletion strains, locus YLR357W, strain rsc2, stronger effect = lower value 1.02 | S. cerevisiae deletion strains, locus YLR370C, strain arc18, stronger effect = lower value 1.02 | S. cerevisiae deletion strains, locus YLR371W, strain rom2, stronger effect = lower value 0.996 | S. cerevisiae deletion strains, locus YLR384C, strain iki3, stronger effect = lower value 1.02 | S. cerevisiae deletion strains, locus YLR418C, strain cdc73, stronger effect = lower value 1.01 | S. cerevisiae deletion strains, locus YML016C, strain PPZ1, stronger effect = lower value 1.01 | S. cerevisiae deletion strains, locus YML032C, strain rad52, stronger effect = lower value 0.991 | S. cerevisiae deletion strains, locus YML120C, strain ndi1, stronger effect = lower value 0.991 | S. cerevisiae deletion strains, locus YML124C, strain tub3, stronger effect = lower value 0.997 | S. cerevisiae deletion strains, locus YMR058W, strain fet3, stronger effect = lower value 1.01 | S. cerevisiae deletion strains, locus YMR078C, strain ctf18, stronger effect = lower value 1.01 | S. cerevisiae deletion strains, locus YMR125W, strain sto1, stronger effect = lower value 1.02 | S. cerevisiae deletion strains, locus YMR129W, stronger effect = lower value 1.01 | S. cerevisiae deletion strains, locus YMR205C, strain PFK2, stronger effect = lower value 1.04 | S. cerevisiae deletion strains, locus YMR223W, strain ubp8, stronger effect = lower value 0.989 | S. cerevisiae deletion strains, locus YMR231W, strain pep5, stronger effect = lower value 1.01 | S. cerevisiae deletion strains, locus YMR263W, strain SAP30, stronger effect = lower value 1.02 | S. cerevisiae deletion strains, locus YMR307W, strain GAS1, stronger effect = lower value 1.07 | S. cerevisiae deletion strains, locus YNL067W, strain RPL9B, stronger effect = lower value 1.01 | S. cerevisiae deletion strains, locus YNL071W, strain lat1, stronger effect = lower value 1.02 | S. cerevisiae deletion strains, locus YNL128W, strain TEP1, stronger effect = lower value 1.01 | S. cerevisiae deletion strains, locus YNL153C, strain GIM3, stronger effect = lower value 1.01 | S. cerevisiae deletion strains, locus YNL209W, strain ssb2, stronger effect = lower value 1.01 | S. cerevisiae deletion strains, locus YNL233W, strain BNI4, stronger effect = lower value 1.01 | S. cerevisiae deletion strains, locus YNL248C, strain rpa49, stronger effect = lower value 0.98 | S. cerevisiae deletion strains, locus YNL250W, strain rad50, stronger effect = lower value 0.992 | S. cerevisiae deletion strains, locus YNL271C, strain bni1, stronger effect = lower value 0.995 | S. cerevisiae deletion strains, locus YNL298W, strain CLA4, stronger effect = lower value 1 | S. cerevisiae deletion strains, locus YNL307C, strain MCK1, stronger effect = lower value 1.01 | S. cerevisiae deletion strains, locus YNL322C, strain KRE1 (second series), stronger effect = lower value 1.02 | S. cerevisiae deletion strains, locus YNL322C, strain KRE1, stronger effect = lower value 1.01 | S. cerevisiae deletion strains, locus YNR049C, strain mso1, stronger effect = lower value 1.01 | S. cerevisiae deletion strains, locus YNR052C, strain pop2, stronger effect = lower value 1 | S. cerevisiae deletion strains, locus YOL006C, strain TOP1, stronger effect = lower value 1.06 | S. cerevisiae deletion strains, locus YOL012C, strain htz1 0.813 | S. cerevisiae deletion strains, locus YOL147C, strain pex11, stronger effect = lower value 1 | S. cerevisiae deletion strains, locus YOR001W, strain rrp6, stronger effect = lower value 0.989 | S. cerevisiae deletion strains, locus YOR061W, strain CKA2, stronger effect = lower value 1 | S. cerevisiae deletion strains, locus YOR069W, strain VPS5, stronger effect = lower value 1 | S. cerevisiae deletion strains, locus YOR070C, strain gyp1, stronger effect = lower value 1.01 | S. cerevisiae deletion strains, locus YOR080W, strain dia2, stronger effect = lower value 1.01 | S. cerevisiae deletion strains, locus YOR083W, strain WHI5, stronger effect = lower value 0.979 | S. cerevisiae deletion strains, locus YOR106W, strain vam3, stronger effect = lower value 0.996 | S. cerevisiae deletion strains, locus YOR136W, strain idh2, stronger effect = lower value 0.996 | S. cerevisiae deletion strains, locus YOR144C, strain elg1, stronger effect = lower value 0.996 | S. cerevisiae deletion strains, locus YOR184W, strain ser1, stronger effect = lower value 1.01 | S. cerevisiae deletion strains, locus YOR265W, strain rbl2, stronger effect = lower value 1.01 | S. cerevisiae deletion strains, locus YOR270C, strain vph1, stronger effect = lower value 1.02 | S. cerevisiae deletion strains, locus YOR290C, strain snf2, stronger effect = lower value 1 | S. cerevisiae deletion strains, locus YOR316C, strain cot1, stronger effect = lower value 0.995 | S. cerevisiae deletion strains, locus YPL051W, strain arl3, stronger effect = lower value 1.02 | S. cerevisiae deletion strains, locus YPL055C, strain LGE1, stronger effect = lower value 1.03 | S. cerevisiae deletion strains, locus YPL078C, strain atp4, stronger effect = lower value 1 | S. cerevisiae deletion strains, locus YPL106C, strain sse1, stronger effect = lower value 1.04 | S. cerevisiae deletion strains, locus YPL240C, strain hsp82, stronger effect = lower value 1.02 | S. cerevisiae deletion strains, locus YPL241C, strain CIN2, stronger effect = lower value 1.01 | S. cerevisiae deletion strains, locus YPR119W, strain clb2, stronger effect = lower value 1 | S. cerevisiae deletion strains, locus YPR141C, strain kar3, stronger effect = lower value 1 | S. cerevisiae deletion strains, locus YPR163C, strain tif3, stronger effect = lower value 0.996 | S. cerevisiae deletion strains, locus YPR167C, strain met16, stronger effect = lower value 0.995 | S. cerevisiae deletion strains, strain wtn01, stronger effect = lower value 0.988 | S. cerevisiae strains, strain wild type, stronger effect = lower value 1
